# Among all 310,000 compounds or so, about 2,600 (0.84%) were called active. Many of the other results were omitted from the sample, so actives are more common in it than they were. A number with no mark means an inactive call.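 How the source made its calls: active means fluorescence ratio B-score at or below minus 3 SD of library scores, with starting-brightness B-score within 2 SD (cut at about -4.2 in these data); inactive means the rest.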
# Target: Inward rectifier potassium channel 2 (Mus musculus) (UniProt P35561)
# Sequence (P35561 whole entry, looked up): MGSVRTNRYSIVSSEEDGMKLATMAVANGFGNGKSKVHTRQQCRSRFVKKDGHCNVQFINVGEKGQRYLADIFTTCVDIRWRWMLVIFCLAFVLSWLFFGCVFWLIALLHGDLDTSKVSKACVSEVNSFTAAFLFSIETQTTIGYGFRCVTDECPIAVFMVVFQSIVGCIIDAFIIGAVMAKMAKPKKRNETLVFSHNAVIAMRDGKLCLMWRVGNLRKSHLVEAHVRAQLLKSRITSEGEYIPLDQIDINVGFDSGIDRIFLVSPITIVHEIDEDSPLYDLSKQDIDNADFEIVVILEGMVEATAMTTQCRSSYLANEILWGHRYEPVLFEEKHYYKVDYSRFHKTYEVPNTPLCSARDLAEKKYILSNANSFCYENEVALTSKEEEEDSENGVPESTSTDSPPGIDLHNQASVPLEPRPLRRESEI
# Experiment: blocks the mouse Kir2.1 inward-rectifier potassium channel (AID 1672);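 further: channel flux triggered by added potassium and thallium sulfate stimulus; B-score of peak minus minimum fluorescence over baseline after thallium stimulus; more negative B-score means stronger Kir2.1 block with less thallium influx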
# Conditions: HEK293-Kir2.1, FluxOR thallium flux fluorescence; at 10 µM; active compounds read low
row,SMILES,B-score
1,Cc1ncc(CO)c(/C=N/NC(=O)c2cccc(S(=O)(=O)N3CCCC3)c2)c1O,-1.2
2,CC(C)(C)CC(C)(C)NCC(O)COCCOc1ccc(Br)cc1 (centres undefined),-6.18 (active)
3,CCc1ccc(C(=O)NNC(=O)C2CCN(c3ncnc4sc(C)c(C)c34)CC2)cc1,-1.35
4,O=C(COC(=O)Cc1c[nH]c2ccccc12)NCCc1ccccc1,-1.86
5,COc1ccc(Nc2cc(Cl)ccc2C(=O)O)cn1,2.53
6,Cc1sc2ncnc(N3CCC(C(=O)NNC(=O)c4ccc(F)cc4)CC3)c2c1C,0.05
7,COc1ccc(C(CNCC(=O)Nc2ccccc2F)N(C)C)cc1 (centres undefined),-0.53
8,CC(OC(=O)CCCc1c[nH]c2ccccc12)C(=O)Nc1ccc(S(N)(=O)=O)cc1 (centres undefined),-0.01
9,CCC(C)NC(=O)c1ccc(N2CCC3(CC2)OCCO3)c([N+](=O)[O-])c1 (centres undefined),0.4
10,Cc1cc(C)cc(OCc2nnc(SCC(=O)OC3CCCCC3)o2)c1,2.83
11,COc1cccc(CC2(CO)CCCN(Cc3ccc(OC(F)F)cc3)C2)c1 (centres undefined),-1.05
12,CCCCN1C(N)=NC[C@@H]1CC1CCCCC1,-1.04
13,O=C(Nc1ccc(N2CCCCC2)cc1)c1cc(S(=O)(=O)N2CCOCC2)ccc1F,0.53
14,COc1ccc(-c2c(C#Cc3ccccc3)c3ccccc3n2C)cc1,0.01
15,OCCNc1nc2ccccc2n1-c1ncnc2sc3c(c12)CCC3,-8.97 (active)
16,CC1CN(C(=O)COC(=O)c2cccc(NS(=O)(=O)c3ccccc3)c2)CC(C)O1 (centres undefined),-4.76 (active)
17,Cc1ccc2nc(Nc3ccccc3O)nc(-c3ccccc3)c2c1,-0.47
18,CC(C)c1ccc(S(=O)(=O)N2CCN(C(=O)CN3C(=O)NC(C)(c4ccccc4)C3=O)CC2)cc1 (centres undefined),-0.17
19,CCCCCCn1c(CN2CCCCC2)nc2c1c(=O)n(C)c(=O)n2C,-1.63
20,COc1cc(C(=O)OCC(=O)N(CC(C)C)C2CCS(=O)(=O)C2)ccc1OCC(C)C (centres undefined),1.65
21,C=CCNC(=S)/N=c1/ccccn1Cc1ccccc1,-6.6 (active)
22,CC(OC(=O)C1CC(=O)N(Cc2ccccc2)C1)C(=O)Nc1ccccc1[N+](=O)[O-] (centres undefined),-1.36

row,SMILES,B-score
1,CN(Cc1ccccc1F)C(=O)C(Cc1ccccc1)NC(=O)c1ccccc1 (centres undefined),-1.09
2,O=C(O)[C@@H]1CCCN1c1ncnc2sc3c(c12)CCC3,0.12
3,CN(C)CC(O)COc1ccc(C(C)(C)c2ccc(OCC(O)CN(C)C)cc2)cc1 (centres undefined),-2.29
4,Cc1ccc(-c2csc(NC(=O)C3=COCCO3)n2)cc1C,0.03
5,Cc1ccc(C)c(OCCC(=O)OCC(=O)NC(=O)NCc2ccccc2)c1,-1.35
6,COc1ccc(OCC(O)CN(C)C(=O)C(C)Oc2ccccc2)cc1 (centres undefined),-0.09
7,O=C(c1cc(-c2ccco2)nc2ccccc12)N(Cc1nnc(-c2ccc(Cl)cc2)o1)C1CC1,-1.19
8,Cn1ccsc1=NC(=O)c1cc(S(=O)(=O)N2CCOCC2)ccc1Cl,-1.21
9,COc1ccc(Cl)cc1NC(=O)CN(C)C(=O)c1cc(-c2cccs2)nn1-c1ccccc1,-0.85
10,Cc1ccc(-c2nn(-c3ccccc3)cc2C(=O)NCCCN2CCCC2=O)cc1,-0.8
11,CC1CN(C(=O)CCC(=O)NC2CCN(Cc3ccccc3)CC2)c2ccccc2O1 (centres undefined),2.27
12,O=C(NCCc1c[nH]c2ccccc12)C1CCN(Cc2ccc(Br)cc2)CC1,-5.88 (active)
13,O=C(NCC(c1ccco1)N1CCc2ccccc21)c1cccc(F)c1 (centres undefined),-0.73
14,CCOc1ccc(NC(=O)COc2ccc(C(=O)N3CCC(C(N)=O)CC3)cc2OC)cc1,1.65
15,CN1c2ccc([N+](=O)[O-])cc2C(C)(C)C12C=Cc1cc(C(=O)O)ccc1O2 (centres undefined),0.63
16,O=C(CCCN1CCc2[nH]c3ccc(F)cc3c2C1)c1ccc(F)cc1,-7.87 (active)
17,O=C(Nc1cnn(Cc2ccc(Cl)cc2)c1)C1CCCC1,-1.43
18,CC1=C/C(=N\OS(=O)(=O)c2ccccc2)C=CC1=O,-8.49 (active)
19,O=C(/C=C/c1ccc(Cl)c([N+](=O)[O-])c1)c1cccnc1,-0.86
20,CC(NC(=O)c1ccc(N2CCNCC2)c([N+](=O)[O-])c1)C12CC3CC(CC(C3)C1)C2 (centres undefined),-8.06 (active)
21,CCN(CC(=O)Nc1cccc(S(=O)(=O)N2CCCCC2)c1)Cc1ccccc1,-0.91
22,COc1cc(NC(=O)c2cccnc2SC)cc(OC)c1,-1.22

row,SMILES,B-score
1,CCCCN1C(N)=NC[C@@H]1Cc1ccccc1,1.05
2,CN(C)S(=O)(=O)c1cccc(C(=O)OCC(=O)N2CCCC2=O)c1,0.88
3,Cc1cc(C)c(C)c(S(=O)(=O)Nc2ccc(O)cc2)c1C,-9.99 (active)
4,O=C(Nc1ccccc1Cl)Nn1cnnc1,1.92
5,CCOc1cc(/C=N/NC(=O)c2cccc(S(=O)(=O)N3CCOCC3)c2)ccc1OCC(=O)N(C)C,0
6,O=C(COc1coc(CN2CCN(c3ccccc3)CC2)cc1=O)N1CCc2ccccc21,0.28
7,CC1COc2ccccc2N1C(=O)c1cccnc1Cl (centres undefined),-0.04
8,CCCOc1ccc(C(=O)CCC(=O)OC(C)C(=O)Nc2ccc(NC(C)=O)cc2)cc1 (centres undefined),0.42
9,Clc1ccc(-c2cc(C3CCNCC3)[nH]n2)c(Cl)c1,-12.6 (active)
10,COc1ccc(C(O)(C2CCCCC2)C(CN2CCCC2)c2ccccc2)cc1 (centres undefined),-6.33 (active)
11,O=C(CNC(=O)C12CC3CC(CC(C3)C1)C2)OCC(=O)N1CCCCC1,1.97
12,O=S(=O)(Nc1cccc(-c2ccc(N3CCOCC3)nn2)c1)c1ccc(Cl)c(Cl)c1,0.82
13,O=C(CCC1CCCCC1)Nc1cc(C(F)(F)F)ccc1N1CCOCC1,-0.88
14,Cc1ccc(S(=O)(=O)N(Cc2cccc([N+](=O)[O-])c2)C(=O)N2CCN(C)CC2)cc1,1.58
15,CC12CCC(=O)N1C(C(=O)Nc1ccc(F)c(F)c1F)CS2 (centres undefined),1.46
16,O=C(Nc1ccccc1N1CCCC1)c1ccc(F)c(S(=O)(=O)N2CCOCC2)c1,-1.53
17,CC1(C)NC(=O)N(CCCCSc2ccc(Cl)cc2)C1=O,-6.38 (active)
18,COc1ccc2c(c1)C(C)=CC(C)(C)N2C(=O)Nc1ccccc1,-0.17
19,Cc1ccc(OCC(O)CN2CCN(CC(O)COc3ccc(C)cc3Cl)CC2)c(Cl)c1 (centres undefined),0.66
20,CC1(C)CC(N2CCN(C(c3ccccc3)c3ccccc3)CC2)=CC(=[N+]2CCCCC2)C1,-9.72 (active)
21,CCN(CC(=O)Nc1ccccc1C(F)(F)F)C(=O)CSCc1c(C)noc1C,-0.18
22,O=C(Nc1cn(-c2ccccc2)nc1-c1ccccc1)c1ccccc1,0

row,SMILES,B-score
1,CCn1c(SC(C)C(=O)Nc2ccc(N3CCOCC3)cc2)nnc1-c1ccco1 (centres undefined),-1.79
2,CC(O)C(NS(=O)(=O)c1ccc(Cl)cc1)C(=O)OCc1cc([N+](=O)[O-])cc2c1OCOC2 (centres undefined),-0.06
3,CC(=O)N1C(C)c2ccccc2C(C)(C)CC12CCCCC2 (centres undefined),-6.43 (active)
4,Cc1csc(NC(=O)c2ccc(C)s2)n1,0.01
5,O=C(O)CN1CCN(C(c2ccccc2)c2ccccc2)CC1,0.58
6,COc1ccc(N2CCN(C(=O)COC(=O)c3cccc(S(=O)(=O)Nc4ccccc4OC)c3)CC2)cc1,0.61
7,CCOc1ccc(S(=O)(=O)Nc2cccc(C(=O)NCC3(N4CCCCC4)CCCCC3)c2)cc1,-0.12
8,COc1ccc(CN2CCC(c3nc4ccc(Cl)cc4[nH]3)CC2)cc1,-7.29 (active)
9,COc1ccc(C)cc1NC(=O)CSc1nnc2ccc(-c3ccccn3)nn12,0.98
10,O=C(/C=C/c1ccc2c(c1)OCO2)NCc1ccc(F)cc1,-0.53
11,O=c1[nH]c(/C=C/c2cccc(Br)c2)nc2ccccc12,0.39
12,Cc1ccn2c(=O)nc(SCC(=O)NCc3ccc(F)cc3)nc2c1,-1.27
13,COc1ccc(CCN=C2SCC(=O)N2Cc2ccccc2)cc1OC,-8.95 (active)
14,CC1(C)C=Cc2c(ccc3c2OC[C@@H](c2ccc(O)cc2O)C3)O1,0.26
15,Cc1cc2oc(=O)cc(CN3CCN(Cc4ccccc4)CC3)c2cc1C,-2.25
16,COc1ccc(C(CCNCc2ccccc2F)c2ccc(F)cc2)cc1 (centres undefined),-9.19 (active)
17,O=C(CSc1nc(=O)n2ccccc2n1)Nc1ccc2c(c1)OCCO2,0.08
18,CC1(C)CC[C@]2(C(=O)O)CC[C@]3(C)C(=CCC4[C@@]5(C)CC[C@H](O)C(C)(C)C5[C@H](O)C[C@]43C)[C@@H]2C1 (some centres undefined),-0.05
19,O=C(CCl)N(Cc1cccc([N+](=O)[O-])c1)c1cccc(Cl)c1,-5.7 (active)
20,O=C(NC(Cc1ccccc1)C(=O)N1CCCC(C(F)(F)F)C1)c1ccccc1 (centres undefined),-0.03
21,Cc1ccccc1NC(=O)COc1cccc2c1CCNC2=O,-0.1
22,CC(=O)Nc1ccc(C(=O)NNC(=O)CCCCC(=O)NNC(=O)c2ccc(NC(C)=O)cc2)cc1,0.27

row,SMILES,B-score
1,COc1ccc(NC(=O)C(=O)NCC(c2ccco2)N2CCc3ccccc3C2)cc1 (centres undefined),1.13
2,NC(N)=Nc1nc(-c2ccccc2)c2cc(Cl)ccc2n1,-10 (active)
3,CCN(CC)CCn1c2c(c(SCC(=O)Nc3nc4ccccc4s3)nc1=O)CCCC2,0.03
4,COc1cc(C(=O)N(C)Cc2cccc(OC)c2OC)ccc1OCC(=O)Nc1cccc(C(F)(F)F)c1,1.36
5,C=CCc1cc(C)ccc1OCCCn1ccnc1,0.46
6,Cc1ccccc1NC(=O)NCC1CCN(Cc2cccc(Cl)c2)CC1,-0.23
7,Cc1ccc2nc3n(c(=O)c2c1)CCC3,-2.3
8,COc1ccc(-c2n[nH]c(C)c2-c2ccccc2OC)c(O)c1,-2.01
9,COc1ccc(/C=N/NC(=O)c2cc(-c3cccc(C)c3)nc3ccccc23)cc1O,-0.5
10,CCN1C(=O)[C@@H]2[C@@H](c3ccc(-c4ccccc4)cc3)N3CCCC[C@@]3(C(=O)OC)[C@@H]2C1=O,2.48
11,Cc1ccc(-c2cc(=O)[nH]c(NCc3ccccc3)n2)cc1,-1.96
12,CC1CCC2(CC1)NC(=O)N(CC(=O)c1ccc3c(c1)OCO3)C2=O (centres undefined),0.27
13,C=CCn1c(=O)c2ccccc2n2c(SCC(=O)N3CCCc4ccccc43)nnc12,0.08
14,O=C(NCCc1ccco1)C(=O)NCCC1CCCCN1S(=O)(=O)c1ccccc1 (centres undefined),-0.4
15,CCOC(=O)c1c(NC(=O)CSc2nnc(C)c(=O)[nH]2)sc2c1CCC2,1.75
16,C=CCOc1cccc(C2C(C(=O)c3ccc(C)o3)=C(O)C(=O)N2c2nnc(C)s2)c1 (centres undefined),-2.11
17,O=C(Nc1cc(Cl)ccc1N1CCOCC1)c1ccc(N2CCCC2=O)cc1,-0.11
18,CC(C)(C)NCc1cc(Br)ccc1OC1CCCC1,-4.79 (active)
19,CC(=O)Nc1ccc(NC(=O)CSC2=NS(=O)(=O)c3ccccc3N2)cc1,1.78
20,CN(C)S(=O)(=O)c1cccc(-c2nn(-c3ccccc3)cc2/C=C2\SC(=S)N(CC(=O)O)C2=O)c1,0.81
21,C=C(C)CNC(=O)c1ccc(OC2CCN(C(=O)COC)CC2)cc1,2.19

# Source: PubChem BioAssay AID1672 (Johns Hopkins Ion Channel Center, 2009)
